Results reported in PubChem BioAssay (NCI).
About 79,000 compounds went through this panel and 15% of them were active in at least one assay; those are over-represented in the sample as a whole. Active and inactive are the calls of the source. Rule as the data show it: active = growth inhibition above about 70%; inactive = the rest. Starred links: 1 amine or outer side, 2 acyl side, 3 side chain; linkers in the order of their positions; H or OH if unused. Positions of bridges follow the written chain, without caps; N, C: chain ends. Non-standard residues stand in square brackets, D forms with d. Residues, ends and D or L forms follow the SMILES beside them. Chains are numbered I, II in the order given. Actinocin(9to1) = Cc1c2oc3c(C)ccc(C(=O)[*:1])c3nc-2c(C(=O)[*:2])c(N)c1=O; aThr = C[C@H](O)[C@H](N)C(=O)O; NMeV = CN[C@H](C(=O)O)C(C)C; Sar = CNCC(=O)O

What was measured:
[1] = NCI Yeast Anticancer Drug Screen. Data for the wt1 strain (AID 149);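 also: 0% = growth of vehicle-treated wt1 cultures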; settings: S. cerevisiae wt1 strain (SPY 50644) growth inhibition, active compounds read high
How it was run: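 Growth inhibition read against vehicle controls after compound exposure of the wt1 yeast strain.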

[2] = NCI Yeast Anticancer Drug Screen. Data for the rad50EPP+ strain (AID 151);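 also: 0% = growth of vehicle-treated control cultures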; settings: S. cerevisiae rad50 mutant strain, active compounds read high
How it was run: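 Read-out is yeast growth inhibition relative to vehicle; cells used were the rad50EPP+ strain.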

[3] = NCI Yeast Anticancer Drug Screen. Data for the mgt1 strain (AID 153); settings: S. cerevisiae mgt1 mutant growth inhibition, active compounds read high
How it was run: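 Measured: inhibition of mgt1 yeast growth by compound, normalized to vehicle-treated cultures.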

[4] = NCI Yeast Anticancer Drug Screen. Data for the rad50 strain (AID 155);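 also: 0% = growth of vehicle-only cultures of the same strain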; settings: S. cerevisiae rad50 strain growth inhibition, active compounds read high
How it was run: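 Readout: growth inhibition relative to vehicle-treated cultures. Compound exposure was carried out in a genetically defined yeast strain deficient in DNA damage repair.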

[5] = NCI Yeast Anticancer Drug Screen. Data for the mec2-1 strain (AID 157); settings: S. cerevisiae mec2-1 strain, active compounds read high
How it was run: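 Using mec2-1 yeast: add compound, measure growth, express inhibition versus vehicle-treated cultures.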

[6] = NCI Yeast Anticancer Drug Screen. Data for the rad14 strain (AID 159);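 also: 0% = growth of vehicle-treated control cultures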; settings: S. cerevisiae rad14 strain growth inhibition, active compounds read high
How it was run: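 Growth inhibition vs vehicle controls; genetically altered yeast strain (DNA damage repair defect) treated with test compounds.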

[7] = NCI Yeast Anticancer Drug Screen. Data for the sgs1 mgt1 strain (AID 161);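 also: 0% = growth of cultures given vehicle only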; settings: S. cerevisiae sgs1 mgt1 strain, active compounds read high
How it was run: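 Compounds are added to genetically altered yeast, and growth is compared with cultures given vehicle alone to give percent inhibition.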

[8] = NCI Yeast Anticancer Drug Screen. Data for the CLN2oe strain (AID 163);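 also: 0% = growth of vehicle-only control cultures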; settings: S. cerevisiae CLN2oe strain, active compounds read high
How it was run: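 Whole-cell yeast growth assay. A strain engineered for altered cell-cycle control received compound, and inhibition relative to vehicle-treated cultures was recorded.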

[9] = NCI Yeast Anticancer Drug Screen. Data for the cln2 rad14 strain (AID 165);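 also: 0% = growth equal to vehicle treated cultures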; settings: S. cerevisiae cln2 rad14 strain, active compounds read high
How it was run: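 Yeast strain cln2 rad14, bearing defects in cell cycle control and DNA repair, serves as the test system; values reflect growth inhibition compared with vehicle.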

[10] = NCI Yeast Anticancer Drug Screen. Data for the bub3 strain (AID 167); settings: S. cerevisiae bub3 mutant strain, active compounds read high
How it was run: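 Readout: yeast growth inhibition, expressed relative to vehicle-only wells. The test organism is a mutant strain from a panel with lesions in DNA repair or checkpoint genes.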

[11] = NCI Yeast Anticancer Drug Screen. Data for the wt2 strain (AID 169);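 also: 0% = growth of vehicle-treated yeast cultures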; settings: S. cerevisiae wt2 strain growth inhibition, active compounds read high
How it was run: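 Treated yeast vs. vehicle-treated yeast: growth inhibition determined.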

[12] = NCI Yeast Anticancer Drug Screen. Data for the mlh1 strain (AID 171);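 also: 0% = growth of vehicle-treated control cultures of the same strain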; settings: S. cerevisiae mlh1 strain growth inhibition, active compounds read high
How it was run: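 A yeast strain with a defined genetic lesion serves as the test organism. Cultures receive compound or vehicle, and growth is measured.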

[13] = NCI Yeast Anticancer Drug Screen. Data for the sgs1 strain (AID 173);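 also: 0% = growth of vehicle-only control cultures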; settings: S. cerevisiae sgs1 mutant, active compounds read high
How it was run: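 A genetically defined yeast mutant is incubated with the test compound, and its growth is compared to that of the same strain given vehicle.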

[14] = NCI Yeast Anticancer Drug Screen. Data for the mlh1 rad18 strain (AID 175); settings: S. cerevisiae mlh1 rad18 strain growth inhibition, active compounds read high
How it was run: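 Steps: expose repair-defective yeast to compound; measure growth; express inhibition against vehicle-treated controls.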

[15] = NCI Yeast Anticancer Drug Screen. Data for the rad18 strain (AID 177); settings: S. cerevisiae rad18 mutant growth inhibition, active compounds read high
How it was run: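 Measured value is growth inhibition of a yeast strain bearing a DNA repair alteration, referenced to vehicle-treated cells.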

[16] = NCI Yeast Anticancer Drug Screen. Data for the rad52 strain (AID 147);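 also: 0% = growth of vehicle-treated control cultures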; settings: S. cerevisiae rad52 mutant growth inhibition, active compounds read high
How it was run: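 Here a repair-compromised yeast strain receives each compound; its growth is then quantified and normalised to vehicle-only controls.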

[17] = at 5.0 µM (retest, dose inferred, filed as 0.5)
[18] = at 50.0 µM (retest, dose inferred, filed as 5.0)

Measured: growth inhibition

O=S(=O)(O)CC[S][Sn]([S]CCS(=O)(=O)O)([c]1ccccc1)[c]1ccccc1
inactive: [1]; at 1.2 µM -25% | [1]; at 3.7 µM 12% | [2]; at 1.2 µM -20% | [2]; at 3.7 µM -17% | [2]; at 11.0 µM -11% | [2]; at 33.0 µM -7% | [2]; at 100.0 µM -22% | [3]; at 1.2 µM -7% | [3]; at 3.7 µM 45% | [4]; at 1.2 µM -28% | [4]; at 3.7 µM 18% | [4]; [17] 22% | [5]; at 1.2 µM -21% | [5]; at 3.7 µM 11% | [5]; [17] 20% | [6]; at 1.2 µM -6% | [6]; at 3.7 µM 35% | [7]; [17] 3% | [8]; at 1.2 µM 20% | [8]; at 3.7 µM 20% | [9]; [17] 6% | [10]; at 1.2 µM -31% | [10]; at 3.7 µM 30% | [10]; [17] 46% | [11]; at 1.2 µM -34% | [11]; at 3.7 µM 8% | [12]; at 1.2 µM -35% | [12]; at 3.7 µM 11% | [13]; at 1.2 µM -12% | [13]; at 3.7 µM 32% | [14]; [17] 43% | [15]; at 1.2 µM -2% | [15]; at 3.7 µM 43%
active: [1]; at 11.0 µM 80% | [1]; at 33.0 µM 95% | [1]; at 100.0 µM 98% | [3]; at 11.0 µM 92% | [3]; at 33.0 µM 97% | [3]; at 100.0 µM 98% | [4]; at 11.0 µM 90% | [4]; at 33.0 µM 97% | [4]; [18] 97% | [4]; at 50.0 µM 88.5% | [4]; at 100.0 µM 97% | [5]; at 11.0 µM 81% | [5]; at 33.0 µM 97% | [5]; [18] 99% | [5]; at 50.0 µM 89.8% | [5]; at 100.0 µM 98% | [6]; at 11.0 µM 91% | [6]; at 33.0 µM 97% | [6]; at 100.0 µM 97% | [7]; [18] 95% | [7]; at 50.0 µM 91% | [8]; at 11.0 µM 72% | [8]; at 33.0 µM 96% | [8]; at 100.0 µM 98% | [9]; [18] 91% | [9]; at 50.0 µM 88.5% | [10]; at 11.0 µM 87% | [10]; at 33.0 µM 96% | [10]; [18] 96% | [10]; at 50.0 µM 87.8% | [10]; at 100.0 µM 97% | [11]; at 11.0 µM 89% | [11]; at 33.0 µM 98% | [11]; at 100.0 µM 97% | [12]; at 11.0 µM 89% | [12]; at 33.0 µM 95% | [12]; at 100.0 µM 96% | [13]; at 11.0 µM 88% | [13]; at 33.0 µM 96% | [13]; at 100.0 µM 97% | [14]; [18] 99% | [14]; at 50.0 µM 91.5% | [15]; at 11.0 µM 92% | [15]; at 33.0 µM 96% | [15]; at 100.0 µM 98%

COc1ccc2c(C)cc(N/N=C/c3sccc3C)nc2c1
active: [4]; at 33.0 µM 80% | [4]; [18] 92% | [4]; at 100.0 µM 73% | [5]; [18] 92% | [7]; at 50.0 µM 80.3% | [10]; at 33.0 µM 88% | [10]; at 100.0 µM 82% | [11]; at 33.0 µM 78% | [11]; at 100.0 µM 73% | [13]; at 33.0 µM 88% | [13]; at 100.0 µM 78% | [14]; [18] 94% | [14]; at 50.0 µM 76.3% | [15]; at 33.0 µM 85% | [15]; at 100.0 µM 70%
inactive: [16]; at 1.2 µM -31% | [16]; at 3.7 µM -45% | [16]; at 11.0 µM -35% | [16]; at 33.0 µM 29% | [16]; at 100.0 µM 18% | [1]; at 1.2 µM -30% | [1]; at 3.7 µM -32% | [1]; at 11.0 µM -15% | [1]; at 33.0 µM 63% | [1]; at 100.0 µM 66% | [2]; at 1.2 µM -11% | [2]; at 3.7 µM -10% | [2]; at 11.0 µM -4% | [2]; at 33.0 µM 24% | [2]; at 100.0 µM 21% | [4]; at 1.2 µM -15% | [4]; at 3.7 µM -25% | [4]; [17] 22% | [4]; at 11.0 µM 23% | [4]; at 50.0 µM 68.5% | [5]; at 1.2 µM -22% | [5]; at 3.7 µM -28% | [5]; [17] 12% | [5]; at 11.0 µM -8% | [5]; at 33.0 µM 57% | [5]; at 50.0 µM 50% | [5]; at 100.0 µM 46% | [6]; at 1.2 µM -53% | [6]; at 3.7 µM -27% | [6]; at 11.0 µM -10% | [6]; at 33.0 µM 35% | [6]; at 100.0 µM 31% | [7]; [17] 19% | [7]; [18] 8% | [8]; at 1.2 µM -6% | [8]; at 3.7 µM -9% | [8]; at 11.0 µM 0% | [8]; at 33.0 µM 65% | [8]; at 100.0 µM 56% | [9]; [17] 4% | [9]; [18] -26% | [9]; at 50.0 µM 45.8% | [10]; at 1.2 µM -11% | [10]; at 3.7 µM 10% | [10]; [17] 13% | [10]; at 11.0 µM -7% | [10]; [18] -26% | [10]; at 50.0 µM 45.1% | [11]; at 1.2 µM 13% | [11]; at 3.7 µM -6% | [11]; at 11.0 µM 24% | [12]; at 1.2 µM -27% | [12]; at 3.7 µM -5% | [12]; at 11.0 µM -7% | [12]; at 33.0 µM 60% | [12]; at 100.0 µM 56% | [13]; at 1.2 µM -34% | [13]; at 3.7 µM -37% | [13]; at 11.0 µM 14% | [14]; [17] 27% | [15]; at 1.2 µM 3% | [15]; at 3.7 µM -4% | [15]; at 11.0 µM 6%

Cc1c2oc3c(C)ccc(C(=O)N[C@@H]4C(=O)N[C@H](C(C)C)C(=O)N5CCC[C@H]5C(=O)N(C)CC(=O)N(C)[C@@H](C(C)C)C(=O)O[C@H]4C)c3nc-2c(C(=O)N[C@@H]2C(=O)N[C@H](C(C)C)C(=O)N3CCC[C@H]3C(=O)N(C)CC(=O)N(C)[C@@H](C(C)C)C(=O)O[C@H]2C)c(N)c1=O (I: [aThr][dV]P[Sar][NMeV] / II: [aThr][dV]P[Sar][NMeV]; ester I:1-I:C, II:1-II:C; linker I:N-II:N via Actinocin(9to1))
inactive: [16]; at 1.2 µM 5% | [16]; at 3.7 µM 38% | [1]; at 1.2 µM 0% | [1]; at 3.7 µM 19% | [1]; at 11.0 µM 58% | [2]; at 1.2 µM 2% | [2]; at 3.7 µM 53% | [4]; at 1.2 µM 9% | [4]; at 3.7 µM 59% | [4]; [17] 65% | [5]; at 1.2 µM 1% | [5]; at 3.7 µM 29% | [5]; [17] 53%
active: [16]; at 11.0 µM 85% | [16]; at 33.0 µM 96% | [16]; at 100.0 µM 98% | [1]; at 33.0 µM 95% | [1]; at 100.0 µM 95% | [2]; at 11.0 µM 94% | [2]; at 33.0 µM 97% | [2]; at 100.0 µM 99% | [4]; at 11.0 µM 92% | [4]; at 33.0 µM 98% | [4]; [18] 98% | [4]; at 50.0 µM 91.2% | [4]; at 100.0 µM 99% | [5]; at 11.0 µM 84% | [5]; at 33.0 µM 97% | [5]; [18] 99% | [5]; at 50.0 µM 93%
